For 40 compounds, outcome and fluorescence, % of fluorescein control results are on record in PubChem BioAssay (Tox21).

The source made the active and inactive calls. Calls come from the whole dose curve; as a rule, active = well fitted curve in the direction sought with a large enough effect in the repeat runs; inconclusive = weak or mixed curves; inactive = flat fitted curve, though single readings scatter.
% is set by controls: 0 for no effect and ±100 for the full control effect.

The assay is described as follows: qHTS assay to test for compound auto fluorescence at 535 nm (green) in HepG2 cell free culture (AID 720686). To be noted: Cell-free medium, green autofluorescence 485/535 nm; series mostly up to 91.3 µM. The source says:
U.S. Tox21 Program National Center for Advancing Translational Sciences [NCATS] NIH Chemical Genomics Center [NCGC] U.S. Environmental Protection Agency [EPA] National Institutes of Environmental Health Sciences [NIEHS] National Toxicology Program [NTP] U.S. Food and Drug Administration [FDA] Tox21 Assay Overview: Compound auto fluorescence often interferes with screening of the compound library against various biological targets and signaling pathways. Some of these compounds may have fluorophoric properties. Such properties may interfere with the assay outputs resulting in false positives and/or negatives. To decrease such complications and ensure the compound activities are relevant in terms of biological response, the Tox21 10K compound library was screened for auto fluorescence. From the fluorophores used as reporter signals in our screening assays, the auto fluorescence equivalencies of compounds against three fluorophores have been evaluated: Triamterene, Fluorescein and Rose Bengal sodium for blue, green and red fluorescence, respectively. The fluorescence intensities were measured using Excitation/Emission wavelengths at 405/460nm, 485/535nm and 540/590nm for blue, green and red labels, respectively. This assay includes the green fluorescence data.
Tox21 Assay Protocol Summary: 5 uL of culture medium (MEM containing 10% FBS) per well was dispensed into black wall/clear bottom 1536-well plates using a Multidrop Combi Dispenser (ThermoFisher Scientific, Waltham, MA). After 23 nL compound or DMSO vehicle was transferred into assay plate by a pintool work station (Kalypsys, San Diego, CA), fluorescence intensities in the assay plates were measured by an Envision (PerkinElmer, Shelton, CT) plate reader using three labels for measuring blue, green and red fluorescence at […] 460, 535 and 590nm respectively.
Take `C=C(C)[C@@H]1CC[C@@H](C)C[C@@H]1O`: the outcome was inactive.
Consider `CCN(Cc1cccc(S(=O)(=O)O)c1)c1ccccc1`, for which the compound was called inactive.
Same read-out and setting: then `C=CCOCC(O)CCl` (stereo not given), with “inactive”.
The same measure, in the same setting: to `O=C(/C=C/c1ccccc1)NCCO` belongs “inactive”; to `CC(CC(=O)O)CC(C)(C)C` (stereo not given), “inactive”.
Same read-out and setting: then `NS(=O)(=O)c1ccc(Cl)c(S(N)(=O)=O)c1`, with “inactive”.
Regarding `CCCCCCCCOC(C)=O`, the compound was called inactive.
Turning to `Cc1cccc(Nc2ccncc2S(=O)(=O)NC(=O)NC(C)C)c1`, the fluorescence, % of fluorescein control was 0.0067% [at 18.6 µM] (inactive).
On to `O=C(O)Cc1cccc(-c2cc(CCCCCCc3ccc(O[C@H]4O[C@H](CO)[C@@H](O)[C@H](O)[C@@H]4O)c(-c4cccc(CC(=O)O)c4)c3)ccc2O[C@H]2O[C@H](CO)[C@@H](O)[C@H](O)[C@@H]2O)c1`, for which the compound was called inactive.
On the same count and under the same terms, then `Cc1ccccc1C`, with “inactive”; and `CN(C1CCCCC1)S(=O)(=O)c1ccccc1N`, with “inactive”; and `COc1cccc2sc(N)nc12`, with “inactive”.
On the same count and under the same terms, then `C=C(C)C(=O)OC`, with “inactive”.
The same measure, in the same setting: then `O=C(O)c1ccccc1C(=O)Nc1ccc(S(=O)(=O)Nc2nccs2)cc1`, with “inactive”.
For the compound `CCNC(=O)NCCCOc1cccc(CN2CCCCC2)c1`, the result was inactive.
On to `CCCOCCOCCOCCO`, for which the result was inactive.
Still for that read-out and setting: then `CC(C)SCc1ccco1`, with “inactive”.
Same read-out and setting: then `Cc1ccccc1N1CCN(CCc2nnc3n2CCCC3)CC1`, with “inactive”; and `COC(OC)C(C)c1ccccc1` (stereo not given), with “inactive”.
On the same count and under the same terms, then `Nc1cc(Cl)cc(S(=O)(=O)O)c1O`, with “inactive”; and `O=c1cc(O)c(Cl)c[nH]1`, with “inactive”.
For `Nc1ccnc(=O)[nH]1`, the compound was called inactive.
Same read-out and setting: then `CCOC(=O)CC(CC(=O)OCC)(OC(C)=O)C(=O)OCC`, with “inactive”; and `CCCCCC1CCCC(=O)O1` (stereo not given), with “inactive”.
On the same count and under the same terms, to `CCN(CCO)c1cccc(C)c1` belongs “inactive”.
With `Cc1cccc(C(=O)O)c1[N+](=O)[O-]`, the compound was classed as inactive.
The same measure, in the same setting: then `Cc1ccccc1OCC1CO1` (stereo not given), with “inactive”; and `CC(C)CCCC(C)CC=O` (stereo not given), with “inactive”.
On to `NS(=O)(=O)c1cc2c(cc1Cl)NC(CC1CCCC1)NS2(=O)=O` (stereo not given), for which the fluorescence, % of fluorescein control is -0.0012% [at 18.6 µM] (inactive).
As to `N#CCCOCCOCCC#N`, the call was inactive.
On the same count and under the same terms, then `Cc1c(C(C)C)c(=O)n(-c2ccccc2)n1C`, with “inactive”; and `CCOC(=O)CC#N`, with “inactive”; and `CO[Si](CCCS)(OC)OC`, with “inactive”.
The same measure, in the same setting: to `O=C1c2ccccc2-c2ccccc21` belongs “inactive”; to `CC1=CC[C@H](CC=O)C1(C)C`, “inactive”.
On to `BrC/C=C/CBr`, for which the fluorescence, % of fluorescein control was -0.0214% [at 18.6 µM] (inactive).
With `CC(=O)OC(C(=O)c1ccccc1)c1ccccc1` (stereo not given), the call was inactive.
As for `O=C(O)/C=C/c1ccccc1`, the compound was classed as inactive.
In the case of `COc1cc(C=O)ccc1OC(=O)C(C)C`, the outcome was inactive.
The same measure, in the same setting: to `CO/N=C(/C(=O)N[C@@H]1C(=O)N2C(C(=O)O)=C(Cn3nnc(C)n3)CS[C@H]12)c1csc(N)n1` belongs “inactive”.
